# Measured values reported in PubChem BioAssay AID686948 (National Center for Advancing Translational Sciences (NCATS), 2013).
# Active and inactive are the calls of the source. Calls come from the whole dose curve; as a rule, active = well fitted inhibition curve with a large enough effect; inactive = flat fitted curve, though single readings scatter.
# Biological target: Tyrosine-protein kinase Yes (Homo sapiens) (UniProt P07947)
# Assay: qHTS for small molecule inhibitors of Yes1 kinase: Confirmatory screen on the cherrypicks
# Conditions: Recombinant Yes1, ADP-Glo luminescence, poly(E4Y) substrate
# Source text: The Src family of non-receptor protein tyrosine kinases contains nine members, including Yes1, Src, Fyn, Lyn, and […]. These kinases have important roles in a variety of cellular functions, such as cell proliferation, survival, and differentiation. Src, the most well characterized member of this family, has been previously identified as a proto-oncogene. […] In melanoma, it has been shown that Yes1, and not other family members, such as Src, is functionally involved in the malignant phenotype. Additionally, a recent study examining the downregulation of Yes1 by shRNA found significant effects on cell survival/growth for basal-like and Her2-positive breast cancers. […]
# Two microliter of Yes1 enzyme (columns 1-2, 5-48; Millipore, Billerica, MA) are dispensed into Greiner, white solid-bottom 1536-well assay plates; columns 3 and 4 receive buffer without Yes1 as a control for maximum inhibition. […] The production of ADP is then quantified by the ADP-Glo Kit (Promega, Madison, WI). First, 2 uL of the first kit reagent is added, and the reaction is incubated for 45 minutes; then, 4 uL of the second kit reagent are added and the reaction is incubated for 30 minutes at which time the luminescence is read on a Viewlux plate reader (Perkin-Elmer, Waltham, MA). […]
# Sequence of Tyrosine-protein kinase Yes (Homo sapiens) (P07947 whole entry, looked up): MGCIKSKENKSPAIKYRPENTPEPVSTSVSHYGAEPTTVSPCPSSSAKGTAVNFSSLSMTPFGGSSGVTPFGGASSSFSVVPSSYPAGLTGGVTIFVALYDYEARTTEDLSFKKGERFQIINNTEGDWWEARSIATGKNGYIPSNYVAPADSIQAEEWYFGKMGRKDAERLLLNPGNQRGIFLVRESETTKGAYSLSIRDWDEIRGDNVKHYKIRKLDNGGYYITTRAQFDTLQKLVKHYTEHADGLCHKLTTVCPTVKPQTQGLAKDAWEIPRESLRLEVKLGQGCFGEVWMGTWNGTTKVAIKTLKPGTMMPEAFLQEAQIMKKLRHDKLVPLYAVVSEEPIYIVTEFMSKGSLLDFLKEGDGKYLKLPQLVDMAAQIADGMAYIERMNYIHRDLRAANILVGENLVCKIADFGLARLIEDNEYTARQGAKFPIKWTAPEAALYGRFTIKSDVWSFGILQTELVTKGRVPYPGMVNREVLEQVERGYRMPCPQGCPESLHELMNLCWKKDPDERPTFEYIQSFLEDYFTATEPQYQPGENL
compound,measurement,value
c1cc(-c2cnn3cc(-c4ccc(OCCN5CCCCC5)cc4)cnc23)ccn1,Potency,196 nM (active)
